Consider 26 compounds from PubChem BioAssay (NCI).

About 83,000 compounds went through this panel and 20% of them were active in at least one assay; those are over-represented in the sample as a whole.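 Assay: single dose, 48 h. Readout: percent growth (0 = no net growth; negative = cell death). Active: <10.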 Values without a mark were called inactive. Active and inactive are the calls of the source.

The test relates to MDA-MB-468 breast. The experiment in a line: NCI-60 one-dose screen, 48 h (100 = growth as untreated, 0 = no growth, -100 = all killed). The note with it: 10 µM unless noted.
As to `FCOC(C(F)(F)F)C(F)(F)F`, the growth was 108%. Regarding `C[C@H](C(=O)Nc1ccc(S(N)(=O)=O)cc1)S(=O)(=O)c1ccccc1`, the growth is 102%. `O=C1/C(=C/c2ccc(-c3ccc(Cl)cc3)o2)SC(=S)N1CCc1ccc(O)cc1`: the growth was 87%. Turning to `COc1ccc2[nH]cc(-c3nc(-c4c[nH]c5ncccc45)cs3)c2c1`, the growth was 39.1%.

`CC1(C)CC[C@]2(C(N)=O)CC[C@]3(C)C(=CC[C@@H]4[C@@]5(C)C/C(=C/c6cccnc6)C(=O)C(C)(C)[C@@H]5CC[C@]43C)[C@@H]2C1`: the growth is -17.1% [100 µM] (active).

On to `CC(=O)c1c(O)c(C)c(O)c2c1OC1=CC(=O)/C(=C(/C)N)C(=O)C12C` (stereo unspecified), for which the growth was 74.6%. Turning to `O=C(CCCSc1nc(-c2ccccc2)cc(-c2ccccc2)n1)NO`, the growth is -38% (active). Consider `N#Cc1c2c(nc3n[nH]c(N)c13)CCCC2`, for which the growth was 93.6%. Consider `COc1ccc(/C=C\C(=O)/C=C/c2ccc(OC)cc2)cc1`, for which the growth was 18.7%. Take `CCCCC(CC)COC(C)=O` (stereo unspecified): the growth was 106%.

Take `COc1ccc(CN2c3ccccc3CCc3ccccc32)cc1F`: the growth was 4.48% (active). With `CCCCCCNC(=O)Nc1ccc2cc3ccc(NC(=O)NCCCCCC)cc3nc2c1` the figure was 18.6%; with `O=c1c2cc(F)ccc2sc2c(NCCCN3CCCC3)nc3ccccc3c12`, -13.7% (active); with `COC(=O)c1ccc2c(C(=Nc3ccc(N(C)C(=O)CN4CCN(C)CC4)cc3)c3ccccc3)c(O)[nH]c2c1`, 91%.

Regarding `C=C(C)C(=O)Nc1ccc(NC(C)C)cc1`, the growth is 111%. Consider `N#Cc1c(-c2ccc(F)cc2)nc(N=Nc2c(O)[nH]c3ccccc23)nc1N1CCOCC1`, for which the growth is 59.1%.

On to `COc1cc(NCC(O)CN(CC(C)C)CC(C)C)c2ncccc2c1` (stereo unspecified), for which the growth was -19.8% (active).

As for `CCN1C(=O)/C(=c2\sc3n(c2=O)C2C(NN=3)N(CC)C(=S)N2CC)c2ccccc21` (stereo unspecified), the growth was 104%. Turning to `C#CC#CC#CC#CC#CC#CC#CC#CC[C@H]1OC[C@H](COC(=O)O[C@@H](C(=O)O[C@H]2C[C@@]3(O)[C@@H](OC(=O)c4ccccc4)[C@@H]4[C@]5(OC(C)=O)CO[C@@H]5C[C@H](O)[C@@]4(C)C(=O)[C@H](OC(C)=O)C(=C2C)C3(C)C)[C@@H](NC(=O)c2ccccc2)c2ccccc2)O1`, the growth is 19.3%. With `C=CC(=O)N1CC=C(c2cc3c(N[C@H](C)c4ccccc4)ncnc3[nH]2)CC1` the figure was 33.3%.

`COc1cccc(CC(C)=C(c2ccc(OCCN(C)C)cc2)c2ccc(OCCN(C)C)cc2)c1`: the growth was -61.5% (active). With `CC(C)c1ccc(-n2c(=S)[nH]c3sc4c(c3c2=O)CCC(=O)C4)cc1`, the growth is 58.6%. With `Cc1c(Cl)ccc2c(C(=O)Cl)cc(-c3ccccc3)nc12` the figure was 101%; with `CCCCCCSc1ncnc2nc[nH]c12`, 67.3%; with `O=C(CCCCCC/C=C\c1csc(Br)n1)NO`, 84.9%. Then `Cc1ccc(S(=O)(=O)OCC#CCOS(=O)(=O)c2ccc(C)cc2)cc1`, with -25.3% (active).
